# PubChem BioAssay (NCATS)
# Records with an inconclusive call do not appear. A call without a number means that no potency is given here. The source made the active and inactive calls. Calls follow the shape of the dose curve; as a rule, active = well fitted curve in the direction sought with a large enough effect; inconclusive = small, poorly fitted or top-dose-only effect, or another doubt; inactive = no such curve, though single readings can be large; an effect the other way counts as inactive or inconclusive.
# How the values were obtained:
# [1] = qHTS for Inhibitors of Plasmodium falciparum (DD2) proliferation (AID 504314); details: P. falciparum Dd2 in erythrocytes, SYBR Green growth, 72 h; series mostly up to 1.12 µM
# How it was run: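 SYBR Green growth assay: 72 h compound exposure of infected red cells (2.5% hematocrit, 0.3% parasitemia), then lysis and overnight dye staining, fluorescence 485/535 nm. Values scaled between DMSO and 0.29 uM artemisinin controls.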
# [2] = qHTS for Inhibitors of Plasmodium falciparum (CP250) proliferation (AID 504320); details: P. falciparum CP250 in erythrocytes, SYBR Green DNA, 72 h; series mostly up to 6.7 µM
# How it was run: (§1)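 Parasite growth measured as SYBR Green DNA fluorescence (ex 485, em 535 nm) after overnight lysis following 72 h culture at 37 °C, 0.3% parasitemia, 2.5% hematocrit. Values normalized against DMSO and 0.29 uM artemisinin controls, with plate-stack correction.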
# [3] = qHTS for Inhibitors of Plasmodium falciparum (GB4) proliferation (AID 504315); also: nearly all actives have a fitted effect of over 50% in size; details: P. falciparum GB4 in erythrocytes, SYBR Green DNA, 72 h; series mostly up to 6.7 µM
# How it was run: as §1
# [4] = qHTS for Inhibitors of Plasmodium falciparum (7G8) proliferation (AID 504316); also: nearly all actives have a fitted effect of over 65% in size; details: P. falciparum 7G8 in erythrocytes, SYBR Green DNA, 72 h; series mostly up to 6.7 µM
# How it was run: as §1
# [5] = qHTS for Inhibitors of Plasmodium falciparum (HB3) proliferation (AID 504318); also: nearly all actives have a fitted effect of over 60% in size; details: P. falciparum HB3 in erythrocytes, SYBR Green DNA, 72 h; series mostly up to 7.21 µM
# How it was run: as §1
# Potency is read from the fitted curve at half-maximal effect.
smiles,measurement,setting,value
COC(=O)C1=C(C)N(Cc2ccccc2)C(=NCCc2cccnc2)NC1c1ccc(Br)cc1 (stereo not given),Potency,[1],1.5 µM (active)
same,Potency,[2],1.9 µM (active)
CCCCCCCC1=Cc2ccccc2C(C(C(C)=O)C(=O)OC)N1C(=O)OC (stereo not given),Potency,[1],inactive
same,Potency,[2],inactive
c1ccc(-c2nc(-c3cccc4ccccc34)c(Nc3ccc4ccccc4c3)o2)cc1,Potency,[3],1.51 µM (active)
same,Potency,[4],1.51 µM (active)
same,Potency,[5],1.51 µM (active)
CCOC(=O)CN1C(=O)N(CC)C(C)=C(C(=O)OC)[C@@H]1c1ccccc1,Potency,[3],inactive
same,Potency,[4],inactive
same,Potency,[5],inactive
same,Potency,[2],inactive
C=C(C(C)=O)C(O)c1cccs1 (stereo not given),Potency,[1],inactive
same,Potency,[2],inactive
CCOC(=O)CCCNC(=O)N1CCc2nc(-c3ccc(OC)cc3C)c3c(c2C1)CO[C@@H](c1ccccc1)C3,Potency,[1],inactive
same,Potency,[2],inactive
COC(=O)C1=C(C(=O)OC)[C@@H]2N(C)c3ccc(OC)cc3[C@@]23C[C@@H](C(=O)OC)N(C(=O)CC(C)C)C3=N1,Potency,[1],inactive
same,Potency,[2],inactive
C=CC1=C2C=C(C3CC3)N(C3CC3)C=C2C(=O)C(C)(OC(=O)c2ccco2)C1=O (stereo not given),Potency,[3],inactive
same,Potency,[4],inactive
same,Potency,[2],inactive
COC(=O)C1=C(C(=O)OC)[C@@H]2N(C)c3ccc(OC)cc3[C@@]23C[C@@H](C(=O)OC)N(S(=O)(=O)c2ccc([N+](=O)[O-])cc2)C3=N1,Potency,[1],inactive
same,Potency,[2],inactive
COc1cccc(CC(=O)N2CCc3nc(-c4ccc(OC)cc4C)c4c(c3C2)CO[C@@H](c2ccccc2)C4)c1,Potency,[1],inactive
same,Potency,[2],inactive
C=CCNC(=O)N1C2=NC(C(=O)OC)=C(C(=O)OC)[C@@H]3N(Cc4ccccc4)c4ccccc4[C@]23C[C@H]1C(=O)OC,Potency,[3],1.9 µM (active)
